Here are results for six compounds from PubChem BioAssay (NCI).

Each structure is given as a SMILES string. Compounds without any hit were thinned out: in the full panel of roughly 83,000, 20% have a hit.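 Results are percent growth after 48 hours of single-concentration exposure. 100 means growth as in untreated cells, lower positive values show inhibition; negative values down to -100 show cell death.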 Unmarked numbers belong to inactive results. Active and inactive are the calls of the source. How the source made its calls: active means growth percent below 10; inactive means the rest.

Some test systems named below: SR leukemia; RPMI-8226 leukemia; OVCAR-8 ovarian; OVCAR-5 ovarian; OVCAR-4 ovarian; SK-OV-3 ovarian; IGROV1 ovarian; OVCAR-3 ovarian; HS 578T breast; NCI/ADR-RES ovarian; T-47D breast; BT-549 breast; MDA-MB-435 melanoma; SW-620 colon; MCF7 breast; HCT-116 colon; HCC-2998 colon; KM12 colon; MDA-MB-468 breast.
Experiment in all cases: NCI-60 one-dose screen, 48 h (100 = growth as untreated, 0 = no growth, -100 = all killed)
Holding throughout (settings): 10 µM unless noted

For `O=C(N=Nc1c(O)[nH]c2ccc(Cl)cc12)c1ccc2nc(-c3ccccc3)[nH]c2c1`, the growth in the assay with SR leukemia is 15.3%; in the assay with RPMI-8226 leukemia, 70.1%; in the assay with OVCAR-8 ovarian, 20.8%; in the assay on OVCAR-5 ovarian, 106%; in the assay with OVCAR-4 ovarian, 38.2%; with SK-OV-3 ovarian, 91%. For the same compound, the growth was 75.4% in the assay on IGROV1 ovarian; 109% in the assay on OVCAR-3 ovarian; 52.3% in the assay with HS 578T breast; 90% in the assay with NCI/ADR-RES ovarian; 30.1% in the assay on T-47D breast; 109% in the assay on BT-549 breast. Further, the growth in the assay with MDA-MB-435 melanoma is 79.7%; in the assay on SW-620 colon, 17.8%; in the assay on MCF7 breast, 4.1% (active); in the assay on HCT-116 colon, 59.4%; with HCC-2998 colon it was 10.3%; in the assay with KM12 colon it was 91.2%. Moreover, the growth with MDA-MB-468 breast is -31.3% (active).
Take `COc1ccc2c(c1)c(-c1cc(N)n3nc(-c4cn(C)c5ccccc45)cc3n1)cn2C`: the growth is 6.15% (active) in the assay with SR leukemia; -14.5% (active) in the assay on RPMI-8226 leukemia; -94.4% (active) with OVCAR-8 ovarian; -38.8% (active) with OVCAR-5 ovarian; -64.2% (active) in the assay with OVCAR-4 ovarian; -79.5% (active) with SK-OV-3 ovarian. Moreover, the growth was -40.3% (active) in the assay with IGROV1 ovarian; -67.4% (active) with OVCAR-3 ovarian; -20.7% (active) in the assay on HS 578T breast; -17.1% (active) in the assay on NCI/ADR-RES ovarian; -57.4% (active) in the assay with T-47D breast; -22.4% (active) in the assay on BT-549 breast. For the same compound, the growth with MDA-MB-435 melanoma is -75.6% (active); in the assay with SW-620 colon, -58.5% (active); in the assay on MCF7 breast, -60.6% (active); in the assay on HCT-116 colon, -88.6% (active); in the assay with HCC-2998 colon, -82% (active); with KM12 colon it was -60.6% (active). The growth in the assay with MDA-MB-468 breast was -34.6% (active).
Regarding `C=C1CC[C@@H]2[C@]3(C)COC(c4ccco4)O[C@@H]3CC[C@@]2(C)[C@@H]1C/C=C1/C(=O)OCC1OC(C)=O` (some centres undefined), the growth with SR leukemia is -21% (active); with RPMI-8226 leukemia, -30.9% (active); in the assay with OVCAR-8 ovarian, -8.73% (active); in the assay with OVCAR-5 ovarian, 35.8%; in the assay with OVCAR-4 ovarian it was 48.2%; in the assay on SK-OV-3 ovarian, 105%. Further, the growth in the assay on IGROV1 ovarian is 9.51% (active); with OVCAR-3 ovarian, -28.9% (active); in the assay with HS 578T breast it was 66.8%; with NCI/ADR-RES ovarian, 8.21% (active); in the assay on T-47D breast it was 45.5%; in the assay with BT-549 breast, -4.43% (active). Besides, the growth in the assay with MDA-MB-435 melanoma was 31.9%; in the assay with SW-620 colon, -8.09% (active); in the assay with MCF7 breast, 13.4%; with HCT-116 colon, -52% (active); in the assay on HCC-2998 colon it was 31.8%; in the assay with KM12 colon, 52.4%. Further, the growth in the assay on MDA-MB-468 breast is -2.37% (active).
As for `Cc1ccc(C2=NN(c3nc(-c4cc5ccccc5oc4=O)cs3)C(c3ccc(C)cc3)C2)cc1` (centres undefined), the growth in the assay on SR leukemia was 102%; in the assay on RPMI-8226 leukemia, 98.6%; with OVCAR-8 ovarian it was 106%; in the assay with OVCAR-5 ovarian, 126%; in the assay on OVCAR-4 ovarian it was 99.1%; in the assay on SK-OV-3 ovarian it was 80.3%. For the same compound, the growth with IGROV1 ovarian was 104%; with OVCAR-3 ovarian, 109%; with HS 578T breast, 101%; with NCI/ADR-RES ovarian, 101%; in the assay on T-47D breast, 91.8%; in the assay with BT-549 breast it was 120%. For the same compound, the growth in the assay on MDA-MB-435 melanoma was 107%; with SW-620 colon, 105%; in the assay on MCF7 breast, 63.4%; with HCT-116 colon, 110%; in the assay with HCC-2998 colon, 118%; in the assay with KM12 colon it was 106%. Besides, the growth in the assay on MDA-MB-468 breast was 78.2%.
Consider `Cc1cc2nc3c4ccccc4n(CCCN(C)C)c3nc2cc1C`, for which the growth in the assay with SR leukemia is 3.07% (active); in the assay on RPMI-8226 leukemia, -26.1% (active); with OVCAR-8 ovarian it was 6.13% (active); with OVCAR-5 ovarian, 9.07% (active); with OVCAR-4 ovarian, -23.4% (active); in the assay with SK-OV-3 ovarian it was 8.14% (active). The growth is -10.5% (active) in the assay on IGROV1 ovarian; -14.2% (active) in the assay with OVCAR-3 ovarian; -10.7% (active) in the assay on HS 578T breast; 1.96% (active) in the assay with NCI/ADR-RES ovarian; -10.7% (active) with T-47D breast; -78.2% (active) in the assay on BT-549 breast. In addition, the growth in the assay with MDA-MB-435 melanoma was -93% (active); in the assay with SW-620 colon, -16.3% (active); in the assay with MCF7 breast, -30% (active); with HCT-116 colon, 3.73% (active); with HCC-2998 colon it was -81.4% (active); in the assay on KM12 colon it was -8.99% (active). Besides, the growth in the assay with MDA-MB-468 breast is -56.9% (active).
For the compound `CCOc1ccc(C(=O)NC(=S)Nc2ccc(S(N)(=O)=O)cc2)cc1`, the growth with SR leukemia was 97.7% [100 µM]; in the assay with RPMI-8226 leukemia, 102% [100 µM]; in the assay on OVCAR-8 ovarian it was 89% [100 µM]; in the assay with OVCAR-5 ovarian, 103% [100 µM]; in the assay with OVCAR-4 ovarian, 84.7% [100 µM]; in the assay on SK-OV-3 ovarian, 102% [100 µM]. The growth in the assay with IGROV1 ovarian is 96.4% [100 µM]; in the assay with OVCAR-3 ovarian, 97.9% [100 µM]; in the assay with HS 578T breast, 89.2% [100 µM]; in the assay with NCI/ADR-RES ovarian, 102% [100 µM]; with T-47D breast, 74.3% [100 µM]; with BT-549 breast, 99.1% [100 µM]. The growth in the assay with MDA-MB-435 melanoma is 99.1% [100 µM]; in the assay with SW-620 colon, 104% [100 µM]; in the assay with MCF7 breast, 97.6% [100 µM]; in the assay on HCT-116 colon it was 97.9% [100 µM]; in the assay on HCC-2998 colon it was 99.5% [100 µM]; with KM12 colon, 97.8% [100 µM]. For the same compound, in the assay with MDA-MB-468 breast, the growth was 83.9% [100 µM].
